Rows were chosen to be rich in hits. Some 1.3% of all compounds tested hit in one or more screens of this group.
AI-2 QS mod: modulates the Vibrio harveyi AI-2 quorum sensing system; Vibrio harveyi JMH597 AI-2 luminescence/OD600 ratio, 9 h; active compounds read low; strain lacks LuxN and CqsS sensors; 0 = neutral-control median; AID 2094; actives 0.4% (n = 300,000); activity change, % at 7.5 µM; in the data active means activity change below about -75%, passing the limit was not always enough; inconclusive means no clear call, values can overlap the other calls;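 further: luminescence divided by OD600 gain over 9 h not by final OD600 alone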
PGC1a acetyl inh: PGC1a acetylation modulation, inhibitor mode | U2OS PGC1a acetylation, AlphaScreen anti-acetyl-lysine; with virally co-expressed GCN5 acetyltransferase | inhibition, % at 15.6 µM | actives 0.17% (n = 350,000);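 active means every replicate shows inhibition of at least 40%; inconclusive means mean inhibition at least 40% but some replicate below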;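 further: 0% = neutral control wells and 100% = positive control wells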
Statin myotox sup: suppressors of simvastatin-induced myotoxicity in C2C12 myotubes; ATP luminescence, 48 h; scaled: DMSO 0, geranylgeraniol control 100; actives 0.78% (n = 330,000); AID 602340; rescue of ATP level, % at 7.49 µM;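 active means mean ATP rescue above about 67%, or every replicate alone reaching that limit, limit read from the data, passing the limit was not always enough; inconclusive means no clear call, values can overlap the other calls; inactive means mean under the limit and some replicate under it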;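 further: myotubes were challenged with 10 µM simvastatin during compound exposure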
Rce1 inhib: inhibitors of yeast Ras-converting enzyme; yeast membranes, quenched prenylated peptide cleavage fluorescence; actives 0.27% (n = 290,000); calls only; AID 2563; Q03530;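 active means fall in fluorescence gain of 50% or more versus controls, with final raw signal at or below 3038400; inconclusive means same 50% fall but final raw signal above 3038400; inactive means fall in fluorescence gain under 50%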;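 further: plate controls were neutral control wells for no effect and wells lacking membranes for full effect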
Target sequence (Q03530 whole entry, looked up): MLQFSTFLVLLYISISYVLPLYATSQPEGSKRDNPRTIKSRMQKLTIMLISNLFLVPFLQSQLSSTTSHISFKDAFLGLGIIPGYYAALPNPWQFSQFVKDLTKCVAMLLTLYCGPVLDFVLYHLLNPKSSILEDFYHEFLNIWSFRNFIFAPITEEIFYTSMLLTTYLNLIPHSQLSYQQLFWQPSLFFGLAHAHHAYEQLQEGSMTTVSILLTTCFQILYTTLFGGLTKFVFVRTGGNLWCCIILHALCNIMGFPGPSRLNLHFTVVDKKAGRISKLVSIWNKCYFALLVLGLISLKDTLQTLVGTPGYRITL
HIF act: HIF pathway transcriptional activation. U2OS HRE-luciferase reporter, luminescence; normalized: DMSO 0%, desferrioxamine 100%. activation, % at 7.5 µM (by protocol). actives 0.32% (n = 300,000). AID 1910;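 active means mean activation of at least 10% of the iron chelator positive control signal, with at least half of replicates also reaching 10%; inconclusive means mean and replicate majority disagree about reaching 10%; inactive means mean and most replicates under 10%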
The depositor's hits bear a star; i = inactive; u = inconclusive; x = no result shown; + = active, no number; ! = not confirmed by another sample.

SMILES	AI-2 QS mod	PGC1a acetyl inh	Statin myotox sup	Rce1 inhib	HIF act
Cc1cc(C)n2nc(CC(=O)NNC(=O)c3ccc(N(C)C)cc3)nc2n1	-17	-1	14	+	0
Cc1ccc(S(=O)(=O)Nc2ccc3c(c2)CC(=O)N([C@H](C)CO)C[C@@H](C)[C@@H](CN(C)Cc2ccc(C(F)(F)F)cc2)O3)cc1	x	-1	67*	x	x
Cc1ccc(-c2cc(C(F)F)n3ncc(C(=O)N4CCc5ccccc54)c3n2)cc1	27	x	x	i	2
CCCNC(=O)N(C)C[C@@H]1Oc2ncc(C3=CCCCC3)cc2C(=O)N([C@@H](C)CO)C[C@H]1C	x	-4	17	x	x
FC(F)(F)c1ccc(CSc2ccccn2)cc1	-1	x	8	i	10.0*
COc1ccc(C(=O)Cn2c(N3CCCCC3)nc3c2c(=O)n(C)c(=O)n3C)cc1OC	x	13	x	x	x
COC(=O)CSc1nc2sc3c(c2c(=O)n1-c1ccc(OC)cc1)CCN(C)C3	10	x	-6	i	0
CCSc1nc2sc3c(c2c(=O)n1-c1ccc(OC)cc1)CCN(C)C3	2	5	101*	i	0
COc1cccc(C(=O)O/N=C(\N)Cc2ccc(Cl)cc2)c1	-92*	1	x	i	1
CC(C)NC(=O)N(C)C[C@@H]1Oc2ccc(NC(=O)Cn3cnnn3)cc2C(=O)N([C@@H](C)CO)C[C@H]1C	x	1	x	x	x
CC1Cc2ccccc2N1C(=O)CSc1nnc(Cc2ccccc2)n1CCc1ccccc1 (configuration not stated)	-1	-10	113*	i	-1
O=C(CSC1=NNC(c2ccccn2)S1)Nc1ccc(C(F)(F)F)cc1 (configuration not stated)	14	-7	x	i	25*
O=C(N/N=C/C1CC=CCC1)c1cc2ccccc2cc1O (configuration not stated)	28	-7	-5	i	-1
COc1cccc(C(=O)O/N=C(\N)c2ccc(C)cc2)c1	16	-3	-9	i	5
COc1cccc(C2C3=C(N=C4SCC(=O)N42)c2ccccc2CC3)c1OC (configuration not stated)	8	-5	8	x	0
CC1Cc2ccccc2N1C(=O)CSc1nnnn1C (configuration not stated)	17	19	28	i	1
Cc1ccc(S(=O)(=O)Nc2ccc3c(c2)CC(=O)N([C@@H](C)CO)C[C@H](C)[C@@H](CN(C)Cc2ccc(C(F)(F)F)cc2)O3)cc1	x	0	40	x	x
C#CCN([C@H](/C=C/C1CC1)[C@@H](O)Cc1ccccc1)[C@@H]1C(=O)N2[C@@H]1SC(C)(C)[C@@H]2C(=O)OC	x	-15	x	x	x
CC=Cc1ccc2n(c1=O)C[C@H]1[C@H](CO)[C@@H](C(=O)N3CCCCC3)[C@@H]2N1Cc1ccccn1 (mixture of isomers)	x	x	-23	x	x
c1ccc(CSC2=NNC(c3ccccn3)S2)cc1 (configuration not stated)	14	10	x	i	14*
Cc1cccc(-c2noc(CN(C(=O)c3ccc4c(c3)OCO4)C(C)C)n2)c1	28	-3	30	i	0
C=C(C)CSc1nc2sc3c(c2c(=O)n1-c1ccc(OC)cc1)CCN(C)C3	12	x	x	+	-2
C[C@H](CO)N1C[C@H](C)[C@H](CN(C)S(=O)(=O)c2ccccc2)Oc2c(NC(=O)Nc3ccc(C(F)(F)F)cc3)cccc2C1=O	x	-24	3	x	x
O=C(c1cnn2c(C(F)F)cc(-c3ccccc3)nc12)N1CCc2ccccc21	27	-6	118*	x	0
COc1ccc(-c2ccc3c(c2)[C@@H]2[C@@H](CCN2C(=O)NC2CCCC2)[C@H](CO)N3C)cc1	x	10	x	x	x
SMILES	AI-2 QS mod	PGC1a acetyl inh	Statin myotox sup	Rce1 inhib	HIF act
CCS(=O)(=O)c1ncc(Cl)c(C(=O)Nc2ccccc2OC)n1	22	x	144*	i	-10
O=C(Nc1ccc(C(F)(F)F)cc1)N1C[C@@H]2N[C@H](C1)C2c1ccc(/C=C/c2ccccc2)cc1 (some centres not stated)	x	73*!	x	x	x
CCOc1ccccc1NC(=O)c1nc(S(=O)(=O)Cc2ccccc2)ncc1Cl	11	-6	-66	i	-5
O=C(C1CCC1)N1C[C@@H]2N[C@H](C1)C2c1ccc(/C=C/c2ccccc2)cc1 (some centres not stated)	x	-50	x	x	x
c1ccc(CSc2ncccn2)cc1	14	-3	-20	i	x
CC(=O)Nc1ccc(NC(=O)CSc2ccccn2)cc1	25	4	-13	i	1
CCn1c(CCCCc2n[nH]c(=S)n2CC)n[nH]c1=S	30	10	x	i	0
C[C@H]1CN([C@@H](C)CO)C(=O)c2cc(C#CC(C)(C)O)cnc2O[C@H]1CN(C)C(=O)C1CCCCC1	x	20	6	x	x
Cc1nc(C(C)N(C)Cc2nc(-c3ccc4c(c3)OCO4)no2)c(C)s1 (configuration not stated)	9	97*	20	i	1
O=C(Nc1ccccc1)c1ccc(CSc2ccccn2)cc1	16	-11	-31	i	0
COc1cc(-c2cc(-c3ccc(O)cc3)nc(N)c2C#N)ccc1O	6	-21	x	+	1
COc1ccccc1NC(=O)c1nc(S(=O)(=O)Cc2ccccc2)ncc1Cl	7	-23	-213	i	634*
O=C(N/N=C/C1CC=CCC1)c1ccc(O)cc1O (configuration not stated)	13	x	8	+	0
CSc1ccc(CCNS(=O)(=O)c2csc(C(N)=O)c2)cc1	9	1	91*	i	0
Cc1ccc(S(=O)(=O)Nc2ccc3c(c2)CC(=O)N([C@@H](C)CO)C[C@@H](C)[C@H](CN(C)Cc2ccc(C(F)(F)F)cc2)O3)cc1	x	-2	69*	x	x
Cc1ccc(C(=O)OCC(=O)Nc2ccc3c(c2)OCO3)cc1S(=O)(=O)N1CCOCC1	22	5	108*	i	0
CCn1c(CN2c3ccccc3Sc3ccccc32)n[nH]c1=S	0	-2	86*	i	1
COc1cccc(C2C3=C(N=c4s/c(=C\c5ccccc5O)c(=O)n42)c2ccccc2CC3)c1OC (configuration not stated)	7	x	x	i	616*
C[C@H](CO)N1C[C@H](C)[C@@H](CN(C)Cc2ccc(C(F)(F)F)cc2)Oc2ccc(NS(=O)(=O)c3ccc(Cl)cc3)cc2CC1=O	x	-11	112*	x	x
C[C@@H]1CN([C@H](C)CO)C(=O)Cc2cc(NS(=O)(=O)c3ccc(Cl)cc3)ccc2O[C@@H]1CN(C)Cc1ccc(C(F)(F)F)cc1	x	-14	u	x	x
COc1cc(C)c(-c2cc(C(=O)O)c(C)o2)cc1C(C)C	10	10	95*	i	0
N/C(Cc1ccc([N+](=O)[O-])cc1)=N\OC(=O)c1ccc2ccccc2c1	-12	4	x	+	0

Source: PubChem
